# According to PubChem BioAssay (NCATS):
# “And” between values parts separate entries of the source, which are not always exact repeats. Equal entries are not always repeated. Records with an inconclusive call do not appear. The source made the active and inactive calls. Unless noted, calls follow the shape of the dose curve; as a rule, active = well fitted curve in the direction sought with a large enough effect; inconclusive = small, poorly fitted or top-dose-only effect, or another doubt; inactive = no such curve, though single readings can be large; an effect the other way counts as inactive or inconclusive.
# Columns and labels:
# [1] = Confirmatory screen GU Rhodamine qHTS for Zika virus inhibitors qHTS (AID 1347157); also: nearly all actives have a fitted effect of over 70% in size; also: potency is read from the fitted curve at half-maximal effect;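 as to activity change, negative = inhibition: plate controls were no-inhibitor wells for no effect and no-enzyme wells for full effect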
# Procedure, shortened: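 Buffer 10 mM Tris-HCl pH 8.0, 0.01% Tween 20. Unlinked protease 25 nM; compound preincubation 15 min, RT, protected from light. Substrate Rhod110, 1.5 microM; ~15% conversion in 15 min.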
# [2] = ZIKV-mCherry secondary qHTS for Zika virus inhibitors (AID 1347158); also: potency is read from the fitted curve at half-maximal effect; as to activity change, negative = inhibition: top concentration of the series differs between compounds
# Procedure, shortened: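 Compounds were tested in Vero monkey kidney cells infected with recombinant mCherry-expressing Zika virus at MOI 1 for 48-72 h at 37 °C. Fixed cells were nuclear-stained and imaged, and infection rate was taken as the fraction of mCherry-positive cells.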
# [3] = Confirmatory screen NINDS Rhodamine qHTS for Zika virus inhibitors (AID 1347161); also: nearly all actives have a fitted effect of over 60% in size; also: potency is read from the fitted curve at half-maximal effect;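 as to activity change, negative = inhibition: purified Zika NS2B-NS3 protease with linked NS2B cofactor domain and Rhodamine110 peptide substrate; plate controls were no-inhibitor control for no effect and no-enzyme control for full effect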
# Procedure, shortened: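 Purified NS2B-NS3 protease with the NS2B hydrophilic domain joined by a flexible linker (25 nM) in 10 mM Tris-HCl pH 8.0, 0.01% Tween 20, preincubated 15 min at RT with compound; Rhodamine110 peptide substrate 1.5 µM; fluorescence change over 15 min; 4-parameter Hill fit.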
# [4] = tested on: Zika virus NS2B-NS3 protease (linked); test: 384 well plate NINDS AMC confirmatory qHTS for Zika virus inhibitors (AID 1347163); also: nearly all actives have a fitted effect of over 50% in size; also: potency is read from the fitted curve at half-maximal effect;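 as to activity change, negative = inhibition: linked protease at 5 30 or 60 nM final depending on run; fluorescence of AMC released from Ac-VKTGKR-AMC peptide cleaved by the protease; top concentration of the series differs between compounds; 0% = no-inhibitor control and -100% = no-enzyme control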
# Procedure, shortened: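 Fluorescence at 355/460 nm was read after 25 minutes of cleavage of 30 microM Ac-VKTGKR-AMC at room temperature, in the dark. Before substrate addition, compounds (up to 1 mM final) sat ~15 minutes with 5, 30 or 60 nM linked protease. Signals were normalized to no-enzyme and no-inhibitor wells.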
# [5] = tested on: Zika virus NS2B-NS3 protease (linked construct); test: 384 well plate NINDS Rhodamine confirmatory qHTS for Zika virus inhibitors (AID 1347164);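 also: fluorescence from protease cleavage of Ac-LKRR-rhodamine 110 substrate; potency is read from the fitted curve at half-maximal effect; nearly all actives have a fitted effect of over 65% in size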
# Procedure, shortened: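 Linked protease at a final 5 nM, 30 nM or 60 nM was preincubated ~15 min with compounds, then given 10 microM Ac-LKRR-Rhodamine 110. Fluorescence (ex 485/em 538 nm) after 25 min in the dark at room temperature.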
# [6] = Tertiary RLuc qRT-PCR qHTS assay for Zika virus inhibitors (AID 1347169); also: top concentration of the series differs between compounds; % is scaled to controls: 0 for no effect and ±100 for the full control effect; nearly all actives have a fitted effect of over 55% in size
# Procedure, shortened: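 Vero cells (1,000 per well) plated overnight at 37 degrees C, treated with compound in DMSO, then infected with recombinant ZIKV-RLuc (Cambodian) at MOI 1-2 for 48-72 hrs. Live-cell Renilla luciferase substrate added; luminescence read after 1-1.5 hrs.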
# [7] = biological target: Lysosomal acid glucosylceramidase (Homo sapiens) (UniProt P04062); test: Glucocerebrosidase-p2 (AID 348; in the data active = potency below about 10 µM; also: potency is read from the fitted curve at half-maximal effect); conditions: purified GBA, blue fluorogenic substrate, 40 min
# Sequence of Lysosomal acid glucosylceramidase (Homo sapiens) (P04062 whole entry, looked up): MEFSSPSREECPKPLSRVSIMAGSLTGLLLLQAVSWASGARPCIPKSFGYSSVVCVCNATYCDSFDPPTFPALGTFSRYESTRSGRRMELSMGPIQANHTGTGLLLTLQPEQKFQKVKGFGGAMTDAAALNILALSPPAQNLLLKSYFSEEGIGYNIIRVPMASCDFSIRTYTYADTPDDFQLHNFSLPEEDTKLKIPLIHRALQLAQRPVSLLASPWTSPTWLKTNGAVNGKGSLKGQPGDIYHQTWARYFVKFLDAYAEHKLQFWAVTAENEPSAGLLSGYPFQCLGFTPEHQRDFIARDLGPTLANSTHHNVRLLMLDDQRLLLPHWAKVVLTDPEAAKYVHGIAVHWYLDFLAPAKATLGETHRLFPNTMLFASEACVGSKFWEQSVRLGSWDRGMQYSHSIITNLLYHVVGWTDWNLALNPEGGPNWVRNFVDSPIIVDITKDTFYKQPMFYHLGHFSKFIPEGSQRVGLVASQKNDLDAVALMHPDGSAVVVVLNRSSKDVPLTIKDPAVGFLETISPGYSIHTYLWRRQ
# Procedure, shortened: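 Normal human glucocerebrosidase (0.2 nM) with blue fluorogenic substrate (80 uM final) in citrate/phosphate pH 5.9 with 10mM sodium taurocholate, 0.01% tween-20; 40 min RT, NaOH/glycine stop; fluorescence Ex 365/Em 440; AC50 from a titration from 0.6 nM upwards.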
# [8] = AP1 Signaling Pathway (AID 357; active = well fitted curve in either direction with a large enough effect, not every such curve was filed as active; also: % is scaled to controls: 0 for no effect and ±100 for the full control effect); conditions: ME-180 (cervical carcinoma) AP-1-bla reporter, EGF-induced, beta-lactamase ratio, 5 h; at 7.69 µM (top of the series)
# Procedure, shortened: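 AP-1-bla ME-180 cells with beta-lactamase reporter under AP-1 response element, stimulated with EC50 EGF; compounds titrated, 5 hours at 37 degrees Celsius. CCF4 read at 460/530 nm ratio; positive and negative modulators judged by AC50.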
# [9] = biological target: Cytochrome P450 1A2 (Homo sapiens) (UniProt P05177); test: p450-cyp1a2 (AID 410; calls by dose curve; also: potency is read from the fitted curve at half-maximal effect;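 as to activity change, negative = inhibition: -100% = full effect of reference inhibitor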)
# Sequence of Cytochrome P450 1A2 (Homo sapiens) (P05177 whole entry, looked up): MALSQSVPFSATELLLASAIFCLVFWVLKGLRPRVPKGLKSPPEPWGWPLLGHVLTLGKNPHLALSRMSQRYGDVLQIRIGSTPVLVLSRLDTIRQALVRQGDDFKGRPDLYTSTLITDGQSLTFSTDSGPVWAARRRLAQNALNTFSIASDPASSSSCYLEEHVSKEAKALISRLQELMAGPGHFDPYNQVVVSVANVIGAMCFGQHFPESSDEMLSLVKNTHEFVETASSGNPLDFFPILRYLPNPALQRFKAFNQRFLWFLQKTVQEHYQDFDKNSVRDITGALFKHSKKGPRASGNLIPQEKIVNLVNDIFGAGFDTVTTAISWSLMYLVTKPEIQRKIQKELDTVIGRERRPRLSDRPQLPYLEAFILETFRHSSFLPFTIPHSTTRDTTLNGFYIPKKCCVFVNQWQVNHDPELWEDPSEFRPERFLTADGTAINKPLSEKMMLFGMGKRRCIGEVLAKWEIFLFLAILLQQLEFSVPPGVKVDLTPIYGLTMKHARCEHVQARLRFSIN
# Procedure, shortened: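 O-Demethylation of luciferin 6' methyl ether by human CYP1A2 is monitored as luciferase luminescence. Substrate sits at Km (100uM); enzyme is 20nM. Values are scaled to 57 uM furafylline as maximal inhibition.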
# [10] = NFAT Signaling Pathway (AID 444; active = well fitted curve in either direction with a large enough effect, not every such curve was filed as active;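 also: carbachol stimulus at about its EC50 of 1 µM final; % is scaled to controls: 0 for no effect and ±100 for the full control effect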); conditions: Jurkat NFAT-bla M1, carbachol, beta-lactamase ratio, 5 h; at 7.69 µM (top of the series)
# Procedure, shortened: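 Jurkat cells with NFAT-driven β-lactamase reporter and co-expressed M1 receptor, stimulated with carbachol (final 1 uM, ~EC50), compound titration, 5 h at 37 °C. CCF4 loaded 1 h at RT; 460/530 nm ratio gave %activity and AC50.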
# [11] = biological target: Glucocorticoid receptor (Homo sapiens) (UniProt P04150); test: GR-GFP Redistribution (AID 450;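 active = compounds whose dose series gives a full or clear partial fitted curve of increased nuclear translocation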; also: potency is read from the fitted curve at half-maximal effect); conditions: U2OS GR-GFP nuclear translocation, laser cytometry, 2 h
# Sequence of Glucocorticoid receptor (Homo sapiens) (P04150 whole entry, looked up, the tested form may be a part): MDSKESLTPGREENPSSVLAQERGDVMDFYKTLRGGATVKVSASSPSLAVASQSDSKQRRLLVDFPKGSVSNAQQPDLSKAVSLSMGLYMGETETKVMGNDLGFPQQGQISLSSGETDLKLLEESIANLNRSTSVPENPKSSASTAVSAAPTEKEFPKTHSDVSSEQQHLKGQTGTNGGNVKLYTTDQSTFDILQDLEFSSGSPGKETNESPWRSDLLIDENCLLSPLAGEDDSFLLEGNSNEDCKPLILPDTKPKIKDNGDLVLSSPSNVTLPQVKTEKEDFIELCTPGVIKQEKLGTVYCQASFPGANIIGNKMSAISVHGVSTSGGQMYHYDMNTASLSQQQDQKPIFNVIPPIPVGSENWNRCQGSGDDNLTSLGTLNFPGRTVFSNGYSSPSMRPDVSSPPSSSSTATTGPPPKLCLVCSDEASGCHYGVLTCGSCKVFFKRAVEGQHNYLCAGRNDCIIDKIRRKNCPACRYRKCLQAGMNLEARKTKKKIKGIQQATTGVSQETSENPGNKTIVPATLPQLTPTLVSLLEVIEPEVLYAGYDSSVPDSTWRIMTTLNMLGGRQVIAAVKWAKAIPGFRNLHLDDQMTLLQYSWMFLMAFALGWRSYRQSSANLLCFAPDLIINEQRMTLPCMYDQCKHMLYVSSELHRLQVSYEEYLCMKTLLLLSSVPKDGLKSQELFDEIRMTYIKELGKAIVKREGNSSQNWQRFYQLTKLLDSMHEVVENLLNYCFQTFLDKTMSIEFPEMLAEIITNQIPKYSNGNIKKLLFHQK
# [12] = biological target: Glucocorticoid receptor (Homo sapiens) (UniProt P04150); test: GR-EFC Redistribution (AID 451; calls by dose curve; also: potency is read from the fitted curve at half-maximal effect); conditions: CHO-K1 GR-EFC translocation, beta-gal luminescence, 2 h
# Procedure, shortened: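 CHO-K1 cells expressing nuclear EA and GR-ED fragments of b-gal; compounds titrated up to 46 uM final, 2 h at 37 C. GR nuclear translocation read as complemented b-gal luminescence after 1 h RT detection.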
# [13] = biological target: 3',5'-cyclic-AMP phosphodiesterase 4B (Homo sapiens) (UniProt Q07343); test: qHTS Assay for Inhibitors of PDE-IV (AID 607; active = well fitted activation curve with a large enough effect in the main read-out, with a control signal flat, not every such curve was filed as active; also: % of control where 0% means no effect)
# Procedure, shortened: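 The readout is membrane depolarisation from a cAMP-sensing CNG channel, detected with a potential dye at ex 535/em 590. Cells were HEK293-derived (endogenous PDE-IV) at 1000 cells/well, titrated up to 22.9 uM final.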
# [14] = biological target: Cytochrome P450 3A4 (Homo sapiens) (UniProt P08684); test: qHTS Assay for Activators of Cytochrome P450 3A4 (AID 885); also: nearly all actives have a fitted effect of over 65% in size
# Sequence of Cytochrome P450 3A4 (Homo sapiens) (P08684 whole entry, looked up): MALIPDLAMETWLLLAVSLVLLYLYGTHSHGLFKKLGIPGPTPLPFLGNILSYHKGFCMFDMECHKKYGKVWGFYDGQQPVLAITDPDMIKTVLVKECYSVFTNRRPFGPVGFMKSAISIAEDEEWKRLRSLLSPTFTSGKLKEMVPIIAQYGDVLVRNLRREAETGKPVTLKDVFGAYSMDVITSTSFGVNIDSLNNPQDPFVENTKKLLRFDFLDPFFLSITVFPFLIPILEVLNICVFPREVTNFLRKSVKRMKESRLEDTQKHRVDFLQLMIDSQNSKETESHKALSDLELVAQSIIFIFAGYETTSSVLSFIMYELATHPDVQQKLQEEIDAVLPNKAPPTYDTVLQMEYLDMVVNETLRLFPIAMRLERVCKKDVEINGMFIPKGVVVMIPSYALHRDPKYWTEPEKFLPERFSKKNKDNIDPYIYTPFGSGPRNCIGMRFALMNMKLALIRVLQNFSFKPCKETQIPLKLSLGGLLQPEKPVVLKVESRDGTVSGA
# Procedure, shortened: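 Activators are scored by enhanced luminescence from CYP3A4 conversion of luciferin-PPXE (25uM, equal to KM) to luciferin, after 60 min at RT with an NADPH-regenerating system.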
# [15] = qHTS Assay for Lipid Storage Modulators (AID 1519; calls by dose curve; as to activity change, negative = inhibition: % is scaled to controls: 0 for no effect and ±100 for the full control effect); conditions: Drosophila S3 cells, BODIPY lipid droplet/cell ratio, laser cytometry, cells loaded with oleic acid
# Procedure, shortened: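 Cells seeded at 5,000 per well were treated with compounds over a concentration series and loaded with oleic acid (400 uM, as added). Lipid droplet fluorescence (488 nm excitation, 500-530 nm channel) was read by laser-scanning cytometry and normalized to 20 uM Triacsin C.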
# [16] = biological target: Ubiquitin carboxyl-terminal hydrolase 1 (Homo sapiens) (UniProt O94782); test: Inhibitors of USP1/UAF1: Pilot qHTS (AID 504865); also: potency is read from the fitted curve at half-maximal effect; nearly all actives have a fitted effect of over 35% in size
# Sequence of Ubiquitin carboxyl-terminal hydrolase 1 (Homo sapiens) (O94782 whole entry, looked up): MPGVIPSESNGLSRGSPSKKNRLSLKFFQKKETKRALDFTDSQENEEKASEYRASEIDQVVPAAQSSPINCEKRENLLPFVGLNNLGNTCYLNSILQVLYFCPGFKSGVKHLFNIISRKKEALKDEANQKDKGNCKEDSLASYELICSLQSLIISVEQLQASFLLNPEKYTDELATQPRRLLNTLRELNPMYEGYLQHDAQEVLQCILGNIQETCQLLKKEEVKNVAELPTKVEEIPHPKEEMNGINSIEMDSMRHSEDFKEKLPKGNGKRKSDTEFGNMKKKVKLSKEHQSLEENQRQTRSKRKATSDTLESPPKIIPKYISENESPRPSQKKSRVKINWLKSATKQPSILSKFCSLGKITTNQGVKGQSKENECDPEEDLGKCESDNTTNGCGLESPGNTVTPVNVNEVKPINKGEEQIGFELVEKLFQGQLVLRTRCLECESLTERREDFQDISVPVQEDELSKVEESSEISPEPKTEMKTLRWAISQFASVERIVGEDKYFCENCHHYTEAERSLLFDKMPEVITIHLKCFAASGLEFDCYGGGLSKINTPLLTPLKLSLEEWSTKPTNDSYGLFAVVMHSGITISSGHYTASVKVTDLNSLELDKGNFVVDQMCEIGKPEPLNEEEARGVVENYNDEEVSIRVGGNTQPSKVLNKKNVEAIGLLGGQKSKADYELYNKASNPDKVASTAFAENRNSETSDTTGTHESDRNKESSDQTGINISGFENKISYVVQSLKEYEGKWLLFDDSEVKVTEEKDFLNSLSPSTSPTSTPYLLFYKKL
# Procedure, shortened: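 USP1/UAF1 complex (1nM) preincubated with compound 15 min at room temperature, then Ub-Rho substrate (150nM final) added. Fluorescence read kinetically at 480/540 nm, 6 reads every 60 seconds. Buffer: 50mM HEPES pH 7.8, 0.5mM EDTA, 0.1 mg/ml BSA, 1mM TCEP, 0.01% Tween-20.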
# [17] = biological target: DNA dC->dU-editing enzyme APOBEC-3G (Homo sapiens) (UniProt Q9HC16); test: qHTS for inhibitors of Vif-A3G interactions: Validation (AID 588379); also: 0% is about no effect
# Procedure, shortened: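 Yellow fluorescence (Ex 488, Em 500-530) of Vif-coexpressing HeLa A3G-eYFP cells, scanned by Acumen cytometer, reports blocked A3G degradation. Cells plated at 700/well overnight at 37 deg C before compound addition, then a further overnight compound incubation at 37 deg C.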
# [18] = Primary qHTS for small molecule stabilizers of the endoplasmic reticulum resident proteome: Secreted ER Calcium Modulated Protein (SERCaMP) assay (AID 1508630); also: % is scaled to controls: 0 for no effect and ±100 for the full control effect
# Procedure, shortened: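 The SH-SY5Y reporter protocol was run at 3 concentrations up to 38.3 uM (primary) or 11 concentrations (follow-up): 16 h compound, 100 nM thapsigargin for 4 h, then extracellular luciferase luminescence.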
# [19] = biological target: Rap guanine nucleotide exchange factor 3 (Homo sapiens) (UniProt O95398); test: Confirmatory qHTS for antagonist of cAMP-regulated guanine nucleotide exchange factor 3 (EPAC1) (AID 1645880);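 also: plate controls were DMSO only for no effect and full effect of the ATA control for full effect; nearly all actives have a fitted effect of over 55% in size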
# Sequence of Rap guanine nucleotide exchange factor 3 (Homo sapiens) (O95398 whole entry, looked up): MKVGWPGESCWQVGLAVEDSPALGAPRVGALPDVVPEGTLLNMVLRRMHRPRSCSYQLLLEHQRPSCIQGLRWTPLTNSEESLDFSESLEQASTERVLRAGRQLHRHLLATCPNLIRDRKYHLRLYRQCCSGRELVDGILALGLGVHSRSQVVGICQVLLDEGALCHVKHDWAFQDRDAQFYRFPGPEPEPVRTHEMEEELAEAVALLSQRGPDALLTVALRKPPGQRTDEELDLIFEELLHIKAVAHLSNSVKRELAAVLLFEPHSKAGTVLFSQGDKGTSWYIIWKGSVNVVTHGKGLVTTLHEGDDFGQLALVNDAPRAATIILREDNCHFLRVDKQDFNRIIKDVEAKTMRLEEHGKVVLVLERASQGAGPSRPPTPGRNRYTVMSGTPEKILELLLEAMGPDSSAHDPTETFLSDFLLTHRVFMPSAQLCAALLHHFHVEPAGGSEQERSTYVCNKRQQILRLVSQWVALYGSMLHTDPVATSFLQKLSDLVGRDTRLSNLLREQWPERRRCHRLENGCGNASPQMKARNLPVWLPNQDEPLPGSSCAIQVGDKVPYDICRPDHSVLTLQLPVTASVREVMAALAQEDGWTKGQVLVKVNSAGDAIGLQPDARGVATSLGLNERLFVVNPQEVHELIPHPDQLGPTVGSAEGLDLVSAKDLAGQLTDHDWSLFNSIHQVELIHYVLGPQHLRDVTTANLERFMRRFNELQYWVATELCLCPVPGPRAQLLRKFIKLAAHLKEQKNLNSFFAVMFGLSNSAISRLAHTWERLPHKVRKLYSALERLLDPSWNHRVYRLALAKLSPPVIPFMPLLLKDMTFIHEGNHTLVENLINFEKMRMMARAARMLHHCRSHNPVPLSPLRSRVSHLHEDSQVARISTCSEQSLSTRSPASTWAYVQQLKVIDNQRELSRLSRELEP
# Procedure, shortened: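 Released BODIPY-GDP fluoresces less than Rap1-bound BODIPY-GDP; the signal is followed at 480/540 nm at 5-min intervals over 30 min, after 5 min at room temperature. Reactions contain 100 nM EPAC1, 250 nM RAP1B-BODIPY-GDP and 50 uM GDP; results are normalized to ATA and DMSO.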
# [20] = biological target: Rap guanine nucleotide exchange factor 3 (Homo sapiens) (UniProt O95398); test: Confirmatory qHTS for agonist of cAMP-regulated guanine nucleotide exchange factor 3 (EPAC1) (AID 1645881);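 also: EPAC1 catalysed release of BODIPY-GDP from Rap1B seen as fluorescence loss; 100% = effect of cAMP agonist control; nearly all actives have a fitted effect of over 75% in size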
# [21] = biological target: Rap guanine nucleotide exchange factor 4 (Homo sapiens) (UniProt Q8WZA2); test: Confirmatory qHTS for antagonist of cAMP-regulated guanine nucleotide exchange factor 4 (EPAC2) (AID 1645885); also: % is scaled to controls: 0 for no effect and ±100 for the full control effect; nearly all actives have a fitted effect of over 25% in size
# Sequence of Rap guanine nucleotide exchange factor 4 (Homo sapiens) (Q8WZA2 whole entry, looked up): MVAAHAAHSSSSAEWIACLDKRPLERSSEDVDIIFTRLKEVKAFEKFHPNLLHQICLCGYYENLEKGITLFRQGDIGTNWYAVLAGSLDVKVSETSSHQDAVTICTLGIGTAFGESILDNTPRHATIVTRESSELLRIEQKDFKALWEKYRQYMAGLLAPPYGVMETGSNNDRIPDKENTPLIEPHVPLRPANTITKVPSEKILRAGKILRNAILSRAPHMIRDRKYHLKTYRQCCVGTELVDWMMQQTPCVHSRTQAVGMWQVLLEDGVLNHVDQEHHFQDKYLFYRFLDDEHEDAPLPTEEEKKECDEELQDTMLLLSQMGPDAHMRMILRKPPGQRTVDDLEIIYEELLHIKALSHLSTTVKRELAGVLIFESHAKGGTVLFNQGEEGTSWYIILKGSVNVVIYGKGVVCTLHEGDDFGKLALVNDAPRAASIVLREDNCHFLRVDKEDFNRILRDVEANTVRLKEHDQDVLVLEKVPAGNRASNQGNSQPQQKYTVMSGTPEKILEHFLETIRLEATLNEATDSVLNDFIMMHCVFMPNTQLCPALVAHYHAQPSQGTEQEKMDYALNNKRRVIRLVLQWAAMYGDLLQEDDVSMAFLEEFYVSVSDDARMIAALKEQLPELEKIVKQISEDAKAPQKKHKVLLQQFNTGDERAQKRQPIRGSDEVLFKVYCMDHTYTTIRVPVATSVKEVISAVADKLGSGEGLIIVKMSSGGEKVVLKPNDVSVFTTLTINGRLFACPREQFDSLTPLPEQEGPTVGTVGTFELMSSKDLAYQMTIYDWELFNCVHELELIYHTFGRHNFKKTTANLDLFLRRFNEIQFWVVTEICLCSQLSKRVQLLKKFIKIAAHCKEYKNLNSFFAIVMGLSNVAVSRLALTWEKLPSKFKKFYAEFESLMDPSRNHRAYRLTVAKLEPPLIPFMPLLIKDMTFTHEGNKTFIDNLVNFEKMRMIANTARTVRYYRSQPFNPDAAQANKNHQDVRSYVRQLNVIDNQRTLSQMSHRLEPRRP
# [22] = biological target: Rap guanine nucleotide exchange factor 3 (Homo sapiens) (UniProt O95398); test: Counterscreen qHTS for antagonist of cAMP-regulated guanine nucleotide exchange factor 3 (EPAC1) (AID 1645888); also: % of control where 0% means no effect
# Procedure, shortened: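 Rap1B–BODIPY-GDP (250 nM) with 50 uM GDP; compounds pin-transferred to 9.74 nM–152 uM final (activator) or from 7.32 nM upwards (inhibitor). Fluorescence Ex/Em 480/540 nm read at 5 and 30 min, then after adding cAMP or buffer, at room temperature.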
structure (smiles),measurement,setting,value
Cc1ccc(-c2cc(C(F)(F)F)c(C#N)c(SCC(=O)O)n2)cc1,Potency,[1],44.7 µM (active)
same,Potency,[2],inactive
same,Potency,[3],44.7 µM (active)
same,Potency,[4],141 µM (active)
same,Potency,[5],126 µM (active)
O=C(CNC(=O)c1ccccc1F)OCc1cc(=O)n2nc(C3CCCCC3)sc2n1,Potency,[1],inactive
same,Potency,[3],inactive
same,Potency,[6],inactive
CC(C)(C)c1ccc(S(=O)(=O)c2cnc(SCC(=O)Nc3ccc4c(c3)OCCO4)[nH]c2=O)cc1,Potency,[1],7.08 µM (active)
same,Potency,[2],inactive
same,Potency,[3],6.31 µM (active)
same,Potency,[4],316 µM (active)
same,Potency,[5],31.6 µM (active)
same,Potency,[6],inactive
O=C(O)c1c(Br)c(Br)c(Br)c(Br)c1C1c2ccc(O)cc2Oc2cc(O)ccc21,Potency,[7],7.36 µM (active)
same,"activity change, negative = inhibition",[8],-20.1% (inactive)
same,"activity change, negative = inhibition",[9],-6.8% [at 2.29 µM] (inactive)
same,"activity change, negative = inhibition",[10],-6.47% (inactive)
same,Potency,[11],> 46 µM (inactive)
same,Potency,[12],> 9.22 µM (inactive)
same,Potency,[13],inactive
same,"activity change, positive = activation",[14],-36% [at 11.4 µM] (inactive)
same,Potency,[1],12.6 µM (active)
same,Potency,[2],inactive
same,Potency,[3],0.891 µM (active)
same,Potency,[4],14.1 µM (active)
O=C(Nc1ccc(C(=O)Nc2ccc(C(=O)Nc3ccc(S(=O)(=O)O)c4cc(S(=O)(=O)O)cc(S(=O)(=O)O)c34)cc2)cc1)Nc1ccc(C(=O)Nc2ccc(C(=O)Nc3ccc(S(=O)(=O)O)c4cc(S(=O)(=O)O)cc(S(=O)(=O)O)c34)cc2)cc1,Potency,[9],31.6 µM (active)
same,Potency,[11],> 46 µM (inactive)
same,Potency,[12],> 46 µM (inactive)
same,"activity change, negative = inhibition",[15]; at 57.5 µM (top of the series),5.27% (inactive)
same,max response,[15]; measured here: cell count channel max response,-4.46%
same,max response,[15]; measured here: lipid channel max response,0.0462%
same,Potency,[16],39.8 µM (active)
same,Potency,[17],inactive
same,Potency,[1],2 µM (active)
same,Potency,[3],2.24 µM (active) and 1.26 µM (active)
same,Potency,[4],39.8 µM (active)
same,Potency,[5],2.51 µM (active)
same,Potency,[6],inactive
same,Potency,[18],inactive
O=C(O)c1ccc2c(ccc3nn(-c4ccc(/C=C/c5ccc(-n6nc7ccc8cc(C(=O)O)ccc8c7n6)cc5[S+](=O)([O-])[O-])c([S+](=O)([O-])[O-])c4)nc32)c1,Potency,[1],2.82 µM (active)
same,Potency,[2],4.47 µM (active)
same,Potency,[3],6.31 µM (active)
same,Potency,[4],inactive
same,Potency,[5],12.6 µM (active)
same,Potency,[6],inactive
CCOC(=O)c1ccc(NC(=O)c2nc(SCc3ccc(F)cc3)ncc2Cl)cc1,Potency,[1],inactive
same,Potency,[3],inactive
same,Potency,[6],inactive
CCCCc1nn2c(=O)cc(COC(=O)c3ccc(NC(=O)c4cccs4)cc3)nc2s1,Potency,[1],inactive
same,Potency,[3],inactive
same,Potency,[6],inactive
O=C(COC(=O)c1cccc(NC(=O)c2ccc(Br)cc2)c1)c1ccc(Cl)cc1,Potency,[1],inactive
same,Potency,[6],inactive
O=C(/C=C/c1ccc(C(F)(F)F)cc1)OC(C(=O)NC1CC1)c1ccccc1 (stereo not drawn),Potency,[1],inactive
same,Potency,[3],inactive
same,Potency,[6],inactive
O=C(Nc1ccccc1C(=O)OCc1cc(=O)n2c3c(sc2n1)CCCC3)c1ccc(F)cc1,Potency,[1],inactive
same,Potency,[6],inactive
same,Potency,[19],inactive
same,outcome,[20],inactive
same,"activity change, negative = inhibition",[21],-5.61% [at 12.7 µM] (inactive)
same,outcome,[22],inactive
